# Results taken from the supplement of paper PMC3334620.
# The full ranking holds about 33,000 sequences; the median of “E-score (-0.5 to 0.5)” is about -0.0059, and the highest 2% start at about 0.26. This excerpt belongs to a sample that is enriched for the highest values.
# Target: T1, Cin5 (UniProt P40917)
# T1 sequence: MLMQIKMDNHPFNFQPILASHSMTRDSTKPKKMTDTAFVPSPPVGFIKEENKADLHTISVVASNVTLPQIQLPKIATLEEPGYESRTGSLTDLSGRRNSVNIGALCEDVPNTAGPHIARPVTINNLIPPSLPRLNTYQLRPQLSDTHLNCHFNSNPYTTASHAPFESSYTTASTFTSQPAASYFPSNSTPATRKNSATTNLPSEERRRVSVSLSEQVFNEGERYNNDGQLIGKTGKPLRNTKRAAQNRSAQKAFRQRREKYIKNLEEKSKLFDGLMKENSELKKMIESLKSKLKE
# Assay: PBM E-score (8-mer binding enrichment) (E-score (-0.5 to 0.5)); higher = stronger / more preferred TF binding
# Settings: protein concentration: 100 nM; construct: GST-full length
# Description: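 Universal 'all 10-mer' protein binding microarrays (Agilent AMADID 015681) probed with GST-tagged S. cerevisiae TFs (full-length or DBD) made by in vitro transcription/translation (PURExpress), about 100-200 nM. Bound TF was detected with fluorescent anti-GST. Each ungapped 8-mer (which stands for itself and its reverse complement) is scored by the PBM enrichment score (E-score), a modified Wilcoxon-Mann-Whitney statistic from -0.5 to +0.5, computed with the Universal PBM Analysis Suite. Scale: above 0.35 generally sequence-specific binding.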
row,Sequence,PBM E-score
1,ATAACGTC,0.0919
2,ACCTTACG,0.0253
3,AGTTCGGC,-0.0604
4,AATCAACA,0.348
5,CTTATTTC,0.238
6,ACAAATTA,0.269
7,CATATGTA,0.172
8,CAATGGTA,0.101
9,GATCTAAA,0.0626
10,CTCCAGGA,-0.221
11,CGATATTA,0.355
12,CTACTCAG,-0.0922
13,GTCTAGCA,-0.0616
14,GGAATTGA,0.199
15,GAACGTTA,-0.104
16,ACACGCCT,-0.127
17,CATAAGGG,0.1
18,CTGCCCGA,-0.00627
19,GAGCTTTA,-0.0441
20,GCTACATA,0.0756
21,AAACATGC,0.0556
22,ATTTTCCG,0.329
23,TGGCCTAA,-0.0968
24,CTAATAAA,0.164
25,CCTTGAGC,-0.155

row,Sequence,PBM E-score
1,GTGTGTCA,0.0629
2,AACAATAT,0.345
3,AGACAATG,-0.00251
4,ACCTATAT,0.269
5,AATATATT,0.363
6,ATGGACAG,-0.15
7,AACGGGAG,-0.0138
8,GCTAAGCA,0.0676
9,CTTTGTTC,0.0999
10,ATATTTGC,0.209
11,TCGGAACA,0.29
12,ACCACAGT,0.181
13,AATTGGGC,0.0334
14,ACTTTTAC,0.273
15,TAATACCA,0.279
16,ATCAACGA,0.0637
17,GAACCCAC,0.121
18,CGTTTCCA,0.0865
19,CTATTGTA,0.13
20,AGTGAGTG,-0.0867
21,GCCAATTA,0.155
22,TAAGCACA,0.314
23,AAAGATTA,0.249
24,AAGGGGAG,-0.252
25,ACTATGTG,0.0904

row,Sequence,PBM E-score
1,ACTATAAC,0.0218
2,ATACATAA,0.286
3,ATTGAGTA,0.262
4,AGTATTAA,0.242
5,CTTTTGAC,-0.0394
6,CGAACGCG,0.00852
7,GGAAGCGA,0.0828
8,AGTTCCGA,0.123
9,AGTTGTTG,0.0199
10,CACCACGG,-0.325
11,ACTATAAT,0.27
12,AATATTGG,0.154
13,CGGCTAAG,-0.025
14,ACGTAACG,0.214
15,GATATATA,0.266
16,AGTTGAAG,-0.00489
17,CGAGCGCA,0.0288
18,CTTGCACC,0.0355
19,AGACACCT,-0.048
20,GTTCAGTA,0.0391
21,TAAGCGTA,0.126
22,CTGATGTA,0.266
23,AAAACGGA,0.0411
24,TACATAAA,0.323
25,AATATCGG,0.179

row,Sequence,PBM E-score
1,CGGTAATC,-0.0552
2,TATAGATA,0.176
3,TAATCGCA,0.294
4,GCAAAAGC,-0.0287
5,TAATACTA,0.372
6,GACATTAA,0.0285
7,AGTTTGAA,0.0821
8,CTTCGCCA,-0.137
9,CTATAAAA,-0.0202
10,GACCCATA,0.222
11,ATGCTTTC,0.155
12,ACGTAAGT,0.25
13,AATCTAAT,0.0853
14,AGGACCTC,-0.0477
15,GCATGATA,0.168
16,TGTATTAA,0.202
17,ACTCAGAC,-0.0116
18,GAATATAA,0.112
19,ATTACCAA,0.27
20,CACACACA,0.0837
21,CAATTGGC,0.165
22,ATAGCCAC,-0.0146
23,ATTTAGTC,0.0988
24,TGATGGCA,-0.112
25,ACAAGCAA,0.122

row,Sequence,PBM E-score
1,ACTGCCCT,-0.0972
2,GATAAGCA,0.275
3,ATGAATGA,0.143
4,ACAACCAC,0.0998
5,GATTCACA,0.0537
6,ATAATCTA,0.242
7,CCCCCTTA,-0.342
8,GCATCGGC,-0.125
9,ATCAGTTG,0.209
10,AATTACGA,0.313
11,AATATTGA,0.172
12,GGTATTAA,0.064
13,GTGATAAC,0.125
14,ATTCTTGG,0.153
15,CTTACCTA,0.32
16,CGATTACC,0.143
17,GTACGCAA,-0.0571
18,CGCCCCAC,0.131
19,ATAAAGTC,0.113
20,CGTCCCAC,-0.0257
21,AGTCCCTA,-0.176
22,CTAAATAA,0.0261
23,CGTGTAAA,-0.142
24,AATGTTCT,-0.0398
25,ATACCATG,0.0359

row,Sequence,PBM E-score
1,ATACGTAC,-0.0222
2,CTAAGCCA,-0.074
3,ACTTAATA,0.26
4,CGACATAG,0.00383
5,CTAATGGC,-0.0137
6,GACCACTA,0.171
7,ATAATTAA,0.303
8,ATCCGGAC,-0.149
9,GTAATATA,0.323
10,CGGAAATC,0.137
11,CATGCTTC,0.0417
12,TCATTACA,0.164
13,AAGAGTTA,-0.0309
14,CAACATAA,0.286
15,ACGTCGAT,0.105
16,CACTTACG,0.112
17,CTTTAGCC,0.0446
18,GCTTGCCA,-0.131
19,AACTATAG,0.051
20,ATGATATG,0.289
21,CCCAGGCC,-0.308
22,AGATGTAA,0.169
23,AAGTACTG,-0.0282
24,AACTAGGT,0.118
25,CTAATTAC,0.24

row,Sequence,PBM E-score
1,ATCATTTA,0.226
2,AGGTAAGG,0.0286
3,TCATATGA,0.272
4,CGAGATTA,0.244
5,CATTACTA,0.189
6,GTGTAAGA,0.0309
7,CGGTAAGC,0.114
8,GCGGCGCC,0.115
9,CAATTATA,0.126
10,GGACGTCA,0.0529
11,CCATCATA,0.05
12,ATGTCAGC,0.272
13,CAATATAC,0.181
14,AATTATGG,0.156
15,GGTAAGTA,-0.00023
16,CGCCGCAA,0.0347
17,GTATGAGA,0.144
18,CTACGAGC,-0.108
19,ATATTATC,0.233
20,CGAGTTCA,-0.0225
21,GGAATCCA,0.0132
22,CTATATAC,0.313
